High-throughput results: PubChem, National Center for Advancing Translational Sciences (NCATS)
Giardia FBPA inh-1 – blocks Giardia fructose-bisphosphate aldolase activity; A8B2U2; purified Giardia FBPA; Potency, µM (doses to about 59.6 µM), inactives show top-dose activity, negative = inhibition, actives largely listed as inhibitors; 290,000 tested, 0.71% active; AID 2451; further: potency means the concentration at half of the fitted maximal effect; on the % scale 0 is the no-effect control and ±100 the full control effect; nearly all actives have a fitted effect of over 55% in size
Target sequence (A8B2U2 whole entry, looked up): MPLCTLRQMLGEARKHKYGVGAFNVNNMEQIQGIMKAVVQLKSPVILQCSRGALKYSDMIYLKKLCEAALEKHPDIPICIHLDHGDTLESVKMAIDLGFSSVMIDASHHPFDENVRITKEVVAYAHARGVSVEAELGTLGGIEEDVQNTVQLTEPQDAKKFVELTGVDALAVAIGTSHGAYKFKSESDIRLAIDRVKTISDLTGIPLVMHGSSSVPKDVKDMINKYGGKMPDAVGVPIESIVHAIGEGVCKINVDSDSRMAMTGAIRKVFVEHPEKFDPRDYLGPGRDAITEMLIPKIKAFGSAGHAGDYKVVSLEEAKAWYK
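40 nM FBPA preincubated 10 min at RT with compound (up to 57.5 uM final), then substrate plus GAPDH/TPI/NAD/arsenate coupling and diaphorase/resazurin added. Fluorescence read after 20 min at RT, 525/598 nm.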
LmPK inhibitor – inhibitors of Leishmania mexicana pyruvate kinase; Q27686; purified LmPK, Kinase-Glo ATP luminescence, 1 h; Potency, µM (series often up to 57.5 µM), for inactives: at the top dose activity change, negative = inhibition, usual class: inhibitors; 290,000 tested, 0.37% active; AID 1721; further: potency means the concentration at half of the fitted maximal effect; on the % scale 0 is the no-effect control and ±100 the full control effect
Target sequence (Q27686 whole entry, looked up): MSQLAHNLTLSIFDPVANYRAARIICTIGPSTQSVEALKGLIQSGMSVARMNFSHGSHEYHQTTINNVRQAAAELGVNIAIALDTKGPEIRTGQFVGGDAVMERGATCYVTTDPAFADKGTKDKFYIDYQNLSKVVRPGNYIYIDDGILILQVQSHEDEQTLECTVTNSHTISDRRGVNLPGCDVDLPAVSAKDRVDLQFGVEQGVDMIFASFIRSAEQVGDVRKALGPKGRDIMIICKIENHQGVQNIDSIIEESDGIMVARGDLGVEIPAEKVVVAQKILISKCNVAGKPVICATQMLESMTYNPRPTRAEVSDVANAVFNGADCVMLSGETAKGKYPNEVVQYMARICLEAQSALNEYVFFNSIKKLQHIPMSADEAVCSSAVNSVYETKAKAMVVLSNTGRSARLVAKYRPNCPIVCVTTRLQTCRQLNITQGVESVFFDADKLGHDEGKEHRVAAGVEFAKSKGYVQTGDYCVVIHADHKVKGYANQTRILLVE
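Purified LmPK (0.1 nM) with 0.5 mM PEP and 0.1 mM ADP in imidazole buffer pH 7.2 with MgCl2/KCl, 1 h at room temperature. ATP formed was read by luciferase luminescence and normalized to no-enzyme and uninhibited controls.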
Cycloheximide cs – affects cycloheximide protein synthesis inhibition readout, counter-screen. cell reporter, cycloheximide protein synthesis inhibition counterscreen. max response, %. 300,000 tested, 12% active. AID 2314; in the data active means max response mostly above about 13%, no sharp cut-off; inactive means mostly below about 14%; further: read at 38.3 µM for the half of the compounds with a filed dose; 0% is about no effect
Shiga inhibitor – inhibitors of Shiga toxin in Vero cells; Vero cells, Shiga toxin protein synthesis inhibition reporter; AID 2315; 290,000 tested, 9.2% active; inhibition, % at 38.7 µM; in the data active means inhibition mostly above about 28%, no sharp cut-off; inactive means mostly below about 43%; further: 0% is about no effect
Tb PYK inh – T. brucei pyruvate kinase inhibition; 410,000 tested, 0.12% active; AID 624173; Potency, µM (titrated, usually from 76.8 µM), inactives show top-dose activity, negative = inhibition, actives largely listed as inhibitors; Q57TT1; TbPYK enzyme, Kinase-Glo Plus ATP luminescence, 45 min; further: potency means the concentration at half of the fitted maximal effect; on the % scale 0 is the no-effect control and ±100 the full control effect; nearly all actives have a fitted effect of over 50% in size
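Screened from lowest to highest concentration, compounds were pinned into TbPYK/substrate mixtures, and ADP (130 uM final) was added. Plates sat at room temperature for 45 min prior to Kinase-Glo Plus detection by luminescence.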
Sm TGR inh – blocks Schistosoma mansoni thioredoxin glutathione reductase; purified TGR, DTNB reduction, TNB absorbance 405 nm; AID 485364; Q962Y6; 360,000 tested, 3% active; Potency, µM (top dose mostly 114 µM), for inactives: top-dose activity change, negative = inhibition, usual class: inhibitors; further: potency means the concentration at half of the fitted maximal effect; on the % scale 0 is the no-effect control and ±100 the full control effect; nearly all actives have a fitted effect of over 60% in size
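Kinetic colorimetric format: TGR-catalysed, NADPH-driven DTNB reduction monitored via TNB absorbance. Enzyme dispensed at 20 nM; compound exposure 15 min at room temperature before reaction start.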
Giardia growth – Giardia lamblia growth inhibition; AID 2785; shares compounds with Giardia FBPA inh-1; 1,500 tested, 5% active; Potency, µM (titrated, usually from 57.5 µM), inactives show at the highest dose activity change, negative = inhibition, most hits filed as inhibitors; Giardia lamblia trophozoite growth inhibition;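 further: potency means the concentration at half of the fitted maximal effect; trophozoites exposed to compound for 48 h at 37 °C; on the % scale 0 is the no-effect control and ±100 the full control effect; nearly all actives have a fitted effect of over 70% in size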
Mammalian tox – toxic to mammalian cells in Giardia aldolase counter-screen; shares compounds with Giardia FBPA inh-1; mammalian cell viability counter-screen, qHTS; Potency, µM (doses to about 57.5 µM), without a hit: at the top dose viability change, negative = toxicity, usual class: inhibitors; 1,500 tested, 4% active; AID 2786;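 further: Chinese hamster ovary cells used as mammalian cytotoxicity surrogate; viability measured as cellular ATP by luminescence; potency means the concentration at half of the fitted maximal effect; compound exposure lasted 48 h before reading; on the % scale 0 is the no-effect control and ±100 the full control effect; nearly all actives have a fitted effect of over 60% in size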
Giardia FBPA inh-2 – confirmation of Giardia fructose-bisphosphate aldolase inhibitors; purified Giardia aldolase enzyme activity, qHTS; AID 2787; 1,500 tested, 5% active; shares compounds with Giardia FBPA inh-1; Potency, µM (series often up to 57.5 µM), for the others: at the highest dose activity change, negative = inhibition, hits mostly inhibitors; further: potency means the concentration at half of the fitted maximal effect; on the % scale 0 is the no-effect control and ±100 the full control effect; nearly all actives have a fitted effect of over 45% in size
Rabbit FBPA inh – blocks rabbit muscle aldolase in Giardia aldolase selectivity test; shares compounds with Giardia FBPA inh-1; Rabbit muscle FBPA enzyme inhibition, selectivity counter-screen; Potency, µM (doses to about 57.5 µM), without a hit: top-dose activity, negative = inhibition, usual class: inhibitors; 1,500 tested, 4% active; further: potency means the concentration at half of the fitted maximal effect; on the % scale 0 is the no-effect control and ±100 the full control effect; nearly all actives have a fitted effect of over 60% in size
GAPDH coupling – GAPDH inhibition flagged for Giardia aldolase hits; GAPDH coupling enzyme counterscreen, biochemical, qHTS; shares compounds with Giardia FBPA inh-1; 1,500 tested, 6% active; Potency, µM (doses to about 57.5 µM), for inactives: at the top dose activity change, negative = inhibition, hits mostly inhibitors; further: potency means the concentration at half of the fitted maximal effect; on the % scale 0 is the no-effect control and ±100 the full control effect; nearly all actives have a fitted effect of over 55% in size
Starred values were filed as active, the others as inactive; ? = inconclusive; / = not tested or not shown; [ ] = dose if it differs, or a comment. The entries come from a sample that favours hits as a whole. Unless noted, the call rests on the fitted dose curve; in most records, active means well fitted curve in the direction sought with a large enough effect; inconclusive means small, poorly fitted or top-dose-only effect, or another doubt; inactive means no such curve, though single readings can be large; an effect the other way counts as inactive or inconclusive.

SMILES | Giardia FBPA inh-1 | LmPK inhibitor | Cycloheximide cs | Shiga inhibitor | Tb PYK inh | Sm TGR inh | Giardia growth | Mammalian tox | Giardia FBPA inh-2 | Rabbit FBPA inh | GAPDH coupling
CCc1ccc2[nH]c3nc(SCC(=O)NCC4CCCO4)nnc3c2c1 (stereo not drawn) | -4.7% | -5.3% | -9.0 | 6.5 | -0.7% | 0.1% | / | / | / | / | /
O=C(N/N=C/c1cn(-c2ccccc2)nc1-c1cccs1)c1ccc(Cl)cc1 | 11.3% | -1.9% | -3.1 | 8.1 | -2.2% | 0.9% | / | / | / | / | /
CCOc1ccc(C(C)=O)cc1Cc1c(O)[nH]c(=S)[nH]c1=O | 22.4µM* | -8.2% | 0.3 | -19.1 | -26.8% | 4.7% | -16.0% | 1.1% | -8.3% | 1.5% | -16.4%
COc1cccc(C2c3c(oc4ccc(C)cc4c3=O)C(=O)N2CCCN2CCOCC2)c1OC (stereo not drawn) | / | / | / | / | 0.8% | ? | / | / | / | / | /
CCOc1ccccc1CNC(=O)CN1C(=O)c2cccnc2Oc2ccc(Cl)cc21 | / | / | / | / | 1.7%[15.4 µM] | -9.6% | / | / | / | / | /
C[C@H](CO)N1C[C@H](C)[C@@H](CN(C)C(=O)c2ccc3c(c2)OCO3)Oc2cc(/C=C/c3ccccc3)ccc2S1(=O)=O | / | / | / | / | -2.7% | / | / | / | / | / | /
COc1ccc(CCN2C(=O)c3oc4ccc(F)cc4c(=O)c3C2c2ccc(C(C)(C)C)cc2)cc1 (stereo not drawn) | / | / | / | / | 1.1% | -5.0% | / | / | / | / | /
Cc1ccc(S(=O)(=O)N2CCN(C(=O)CN3C(=O)c4ccc([N+](=O)[O-])cc4C3=O)CC2)cc1C | / | / | / | / | 0.0% | -7.1% | / | / | / | / | /
Cn1c(O)c(C(c2ccccn2)c2c(O)n(C)c(=S)[nH]c2=O)c(=O)[nH]c1=S | 17.7µM* | -0.9% | -1.4 | -9.0 | -21.0% | -19.6% | 14.5% | -1.2% | 3.0% | -1.4% | 17.3%
CCOC(=O)Cn1c(=O)oc2cc(S(=O)(=O)N3CCN(c4cccc(C)c4C)CC3)ccc21 | / | / | / | / | -1.6% | 0.2% | / | / | / | / | /
CCC(C)N(C)C1CCN(C(=S)Nc2cccc(SC)c2)CC1 (stereo not drawn) | 9.98µM* | 0.0% | -1.8 | 4.3 | -1.8% | -19.2% | 7.9%[38.3 µM] | -17.9% | -4.0% | -4.1% | -2.6%
N#CCCn1cnc2c(=S)nc[nH]c21 | 14.1µM* | -4.2% | 11.1 | -8.2 | -7.6% | 5.4% | -26.5% | -1.5% | 8.2% | 7.1% | -12.9%
Brc1ccc(CN2CCN(Cc3c[nH]c4ccccc34)CC2)cc1 | 14.1µM* | -9.2% | -1.4 | -4.9 | 5.2% | -2.2% | 20µM* | -8.2% | -3.7% | 1.4% | 1.0%
O=C(NCCc1nnc2ccc(N3CCCC3)nn12)c1ccccc1 | / | / | / | / | -9.1% | / | / | / | / | / | /
N#Cc1c(/N=C/c2cccnc2)sc2c1CCCC2 | -15.5% | -9.5% | -0.9 | 15.0 | 0.0% | -24.0% | / | / | / | / | /
O=[N+]([O-])c1ccc([As](=O)(O)O)cc1 | / | / | / | / | -7.4% | / | / | / | / | / | /
COc1ccc(CCNC(=O)CSc2nnc(-c3ccco3)c(-c3ccco3)n2)cc1OC | 12.6µM* | 10.8% | -3.2 | -5.3 | / | 2.24µM* | -21.7% | -8.8% | -27.3% | -23.1% | -25.1%
CCOc1ccccc1NC(=O)C(OC(=O)c1cnc(C)cn1)c1ccccc1 (stereo not drawn) | / | / | / | / | -9.4% | / | / | / | / | / | /
COc1cc(OC)cc(-c2nnc3n2N=C(c2ccc(OC)cc2OC)CS3)c1 | 0.8% | / | 1.3 | -7.2 | / | / | / | / | / | / | /
O=C(Cn1nc(-c2cccc(Cl)c2)ccc1=O)NCC1COCCO1 (stereo not drawn) | / | / | / | / | -1.1% | -0.6% | / | / | / | / | /
CCCCn1c(NS(=O)(=O)c2ccccc2)c(C(=O)OCC)c2nc3ccccc3nc21 | 0.446µM* | -0.6% | 3.7 | -9.3 | 2.0% | -31.3% | -7.3%[38.3 µM] | -4.6% | ? | -25.2% | 39.8µM*
COCCn1c(=O)c(C)nc2cnc(OC)nc21 | -1.6% | / | / | / | / | / | / | / | / | / | /
CCCCCCNC(=O)N[C@H](Cc1ccc(O)cc1)C(=O)NCCC[C@H]1CN2C(=NC[C@H]2CCC)N1CC1CCC1 | 15.8µM* | -9.2% | -1.7 | 17.0 | / | 5.01µM* | -18.0% | 5.4% | -1.4% | -1.6% | 3.8%
Nc1nnc(-c2ccco2)s1 | 6.29µM* | 3.9% | 19.4 | 14.8 | 1.1% | 26.9% | 5.0% | -14.0% | 0.6% | 3.6% | 0.8%
CN1CCC(NCCC(c2ccc(F)cc2)c2ccc(Cl)cc2)CC1 (stereo not drawn) | 14.1µM* | -1.6% | -5.5 | -7.6 | 17.4% | -21.2% | ? | 20µM* | 7.4% | 8.1% | -2.7%
O=C(CCCn1cncn1)N1CCCC(N2CCN(c3ccccc3F)CC2)C1 (stereo not drawn) | / | -11.3% | 7.5 | -9.7 | 5.3% | -29.8% | / | / | / | / | /
COC(=O)C/C=N/N=C1/NC(=O)/C(=C/C(=O)O)S1 | 17.7µM* | 0.6% | -1.0 | 27.8 | -17.8% | ? | -0.3%[10.4 µM] | 0.9% | -10.5% | -9.8% | -13.6%
C=CCc1cc(Cl)ccc1OCCN1CC(C)OC(C)C1 (stereo not drawn) | 17.7µM* | 0.3% | -2.1 | -6.0 | -11.8% | / | -18.6% | -7.0% | -6.0% | -1.6% | -0.4%
